A selection: hits, their analogues and other compounds. The true share with any hit is near 18%.
TDP1 block = blocks human tyrosyl-DNA phosphodiesterase 1; Q9NUW8; recombinant TDP1, AlphaScreen DNA substrate cleavage; Potency, µM (series often up to 130 µM), actives largely listed as inhibitors; 0.28% of 350,000 active; also: nearly all actives have a fitted effect of over 40% in size
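Recombinant human Tdp1 (E. coli-expressed, 1 nM final) preincubated with compounds 15 min at room temperature, then 5'-biotin/3'-phosphotyrosine-FITC DNA substrate (15 nM final) added for 5 min. AlphaScreen beads (10 ug/ml final) added 10 min; cleavage lowers signal.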
VDR inhibitor = blocks the human vitamin D receptor | AID 504847 | VDR-SRC2-3 peptide fluorescence polarization, 2 h | 0.93% of 400,000 active | P11473 | Potency, µM, usual class: inhibitors
Target sequence (P11473 whole entry, looked up): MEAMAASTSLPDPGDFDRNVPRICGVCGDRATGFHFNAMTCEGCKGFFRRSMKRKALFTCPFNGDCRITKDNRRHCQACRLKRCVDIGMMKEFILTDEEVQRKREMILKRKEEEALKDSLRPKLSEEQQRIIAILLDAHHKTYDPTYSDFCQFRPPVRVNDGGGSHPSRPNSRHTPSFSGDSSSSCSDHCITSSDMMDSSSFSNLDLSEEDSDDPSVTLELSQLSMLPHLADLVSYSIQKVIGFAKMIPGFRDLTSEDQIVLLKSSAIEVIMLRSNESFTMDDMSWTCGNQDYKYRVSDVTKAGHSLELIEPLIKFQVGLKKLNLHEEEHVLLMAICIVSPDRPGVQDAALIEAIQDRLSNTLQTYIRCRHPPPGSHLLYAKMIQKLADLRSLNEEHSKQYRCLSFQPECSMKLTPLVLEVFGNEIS
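Fluorescence polarization assay measuring small-molecule disruption of VDR binding to the coregulator peptide SRC2-3. Compounds were pin-transferred (23 nl) into the reagent mix and incubated 2 h at room temperature before reading.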
DT40 TDP1 CPT = growth inhibition of DT40 Tdp1-/-;hTDP1 cells with camptothecin (screen for TDP1 inhibitors); chicken DT40 Tdp1-/-;hTDP1 cells + 20 nM CPT, ATP luminescence, 48 h; Potency, µM (top dose mostly 46.2 µM), usual class: inhibitors; 12% of 420,000 active; AID 686979; also: nearly all actives have a fitted effect of over 55% in size
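Chicken DT40 Tdp1-/- cells stably complemented with human TDP1 were seeded at 400 cells/well in medium containing 20 nM camptothecin, exposed to pin-transferred compounds, and grown at 37 °C for at least 48 hr. Viability was read as ATP luminescence.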
PLK1 PBD block = blocks phosphopeptide binding to human PLK1 polo-box domain; 2.8% of 360,000 active; AID 720504; Potency, µM, hits mostly inhibitors; Plk1 PBD binding of FITC phosphopeptide, fluorescence polarization; also: series mostly up to about 57 µM; nearly all actives have a fitted effect of over 65% in size
DT40 TDP1 no CPT = qHTS for Inhibitors of human tyrosyl-DNA phosphodiesterase 1 (TDP1): qHTS in cells in absence of CPT; DT40 Tdp1-/- hTDP1 cells, no CPT, ATP luminescence, 48 h; Potency, µM (series often up to 46.2 µM), most hits filed as inhibitors; 15% of 420,000 active; AID 686978, 2013; also: nearly all actives have a fitted effect of over 55% in size
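Stably hTDP1-transfected Tdp1-null chicken DT40 cells were treated with library compounds minus camptothecin and grown for at least 48 hr at 37 °C, after which cellular ATP was quantified by luminescence.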
KAT2A inh = inhibitors of human GCN5L2 histone acetyltransferase. Q92830. GCN5L2 HAT assay, ThioGlo1 CoA-SH fluorescence. Potency, µM (series often up to 58.9 µM), usual class: inhibitors. 0.21% of 390,000 active. AID 504327
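Compounds, pin-transferred from DMSO stocks, meet 20nM GCN5L2 for 15 min before the reaction begins with H3(1-25) peptide (75uM) and acetyl-CoA (70uM). Thiol-reactive ThioGlo1 reports CoA release over 20 min at room temperature.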
Numbers stand for hits; 0 = inactive; ? = inconclusive; - = no result shown; ! = a repeat was not active; [ ] = remark or other dose. Calls follow the shape of the dose curve; as a rule, active = well fitted curve in the direction sought with a large enough effect; inconclusive = small, poorly fitted or top-dose-only effect, or another doubt; inactive = no such curve, though single readings can be large; an effect the other way counts as inactive or inconclusive.

SMILES	TDP1 block	VDR inhibitor	DT40 TDP1 CPT	PLK1 PBD block	DT40 TDP1 no CPT	KAT2A inh
Cc1ccc2oc(=O)c3cnn(CC(=O)N4CCN(c5cccc(C(F)(F)F)c5)CC4)c3c2c1	0	0	?	-	?	0
COc1ccc(C2=NS(=O)(=O)N(C)C(C(=O)Nc3cc(C)ccc3O)=C2)cc1OC	0	0	7.3µM	0	5.2µM	35µM!
Cc1nnc(NC(=O)c2oc3ccccc3c2C)s1	0	0	?	0	0	?
O=C(Nc1ccncc1)c1ccc2c(c1)OCCO2	0	0	?	0	?	0
COc1cc(CN2CCCCCC2)cc(OC)c1OC	-	0	0	0	0	0
Cc1ccc(CN(Cc2ccco2)C(=O)COc2cc(C)c(Cl)c(C)c2)cc1	0	0	21µM	-	13µM	0
Cc1c(C(=O)N(C)Cc2nc3ccccc3c(=O)[nH]2)oc2ccccc12	0	0	?	0	23.1µM	0
Cc1ccc(S(=O)(=O)N2CCOCC2)cc1C(=O)N1CCC(Cc2ccccc2)CC1	0	0	?	0	15µM	0
Cc1cccc(OCCNC(=O)CCNS(=O)(=O)c2ccc3ccccc3c2)c1	0	0	0	0	0	0
O=C(Nc1ccncc1)c1ccc(Cl)cc1	-	0	?	0	0	0
COC(=O)c1cccc(-n2sc3ccccc3c2=O)c1	0	?	2.1µM	2.7µM	3.3µM	1.6µM
O=C(NCCCN1CCOCC1)c1sc2cc(Cl)ccc2c1Cl	0	0	0	0	0	0
Cc1ccc(N2C(=O)c3ccccc3C2=O)c(C)c1	0	-	-	-	-	-
COc1cc(CN2CCC3(CCC(CNC(=O)c4ccco4)O3)CC2)cc(OC)c1 (centres undefined)	-	-	0	-	0	-
Cc1c(C(=O)N(Cc2ccccc2)C2CCS(=O)(=O)C2)oc2ccccc12 (centres undefined)	-	0	?	0	21µM	?
COc1ccc(OC)c(-c2csc(N(CC3CCCO3)C(=O)C3CCCCC3)n2)c1 (centres undefined)	0	?	21µM	17µM	18µM	0
CNC(=O)c1sc2ncccc2c1-n1cccc1	0	0	0	-	?	0
CC(Sc1nc(N)c2c3c(sc2n1)CSC(C)(C)C3)C(=O)Nc1ccccc1 (centres undefined)	0	40µM	18µM	8.4µM	13µM	0
Cc1cc(NC(=O)C2CCCC2)n(-c2nc3ccccc3[nH]2)n1	0	0	17.8µM	0	?	0
CCOc1ccc2[nH]c(=O)c(CN(Cc3ccco3)C(=O)c3ccc(Br)cc3)cc2c1	0	0	?	0	3.3µM	0
O=C(CN1C(=O)COc2ccc(Cl)cc21)Nc1ccccn1	-	?	0	0	0	0
CCOC(=O)c1c(C)n(-c2ccc(OC)cc2)c2ccc(OC(=O)COc3ccccc3)cc12	0[12.3 µM]	0	?	-	21µM	0
CC(=O)Oc1ccc(N(c2ccccc2)S(=O)(=O)c2ccc(C)cc2)cc1	0	0	?	0	?	0
O=C1CC(c2ccccc2)=Nc2ccccc2N1	0	0	0	0	0	0
Cc1ccn2c(Nc3ccccc3C)c(-c3ccccn3)nc2c1	0	0	16.4µM	0	2.91µM	0
SMILES	TDP1 block	VDR inhibitor	DT40 TDP1 CPT	PLK1 PBD block	DT40 TDP1 no CPT	KAT2A inh
COC(=O)C1C2CC(C(Br)C2Br)C1C(=O)O (centres undefined)	-	0	0	0	?	-
COc1ccccc1/C=C/c1nc(C#N)c(N2CCCCCC2)o1	0	0	?	-	0	0
CCCCOc1ccc(C(=O)N(Cc2ccco2)Cc2ccco2)cc1	0	0	?	-	21µM	?
C=CCNc1oc(-c2cccc(F)c2)nc1C#N	0	0	-	-	-	0
CCN(CC)S(=O)(=O)c1cccc(NC(=O)COc2ccc(C#N)cc2OC)c1	0	0	?	0	23µM	0
Cc1cc(C)c(NC(=O)CSc2n[nH]c(-c3ccccc3Cl)n2)c(C)c1	0	0	?	-	6.5µM	0
CCOC(=O)c1sc(=S)n(-c2ccc(C)cc2)c1N	0	?	?	11µM	0	0
COc1ccccc1Nc1ccc(NS(=O)(=O)c2ccc(C(C)=O)cc2)cc1	-	0	0	0	16µM	0
Cc1ccc(S(=O)(=O)Nc2cccc(C(=O)NC3CCN(Cc4ccccc4)CC3)c2)cc1F	0	0	?	0	16µM	0
CCOC(=O)c1c(-c2ccc(-c3ccccc3)cc2)csc1NC(=O)CNCCN(C)C	-	0	?	?	23.1µM	0
Cc1ccc(S(=O)(=O)c2nnn3c2nc(N(C)Cc2ccccc2)c2cc(Cl)ccc23)cc1C	0	0	13µM	-	12µM	0
COc1cc(/C=C/c2nc3ccccc3nc2/C=C/c2cc(OC)c(OC)c(OC)c2)cc(OC)c1OC	-	-	1.26µM	-	4.47µM	-
O=S(=O)(NCc1ccc(F)cc1)c1ccc2[nH]c3c(c2c1)CCCC3	0	0	?	-	16.4µM	0
CCOC(=O)c1ccc(NC2=CC(c3ccc(Br)cc3)N(c3ccc(C(=O)OCC)cc3)C2=O)cc1 (centres undefined)	0	0	-	-	-	0
CCCCN(CC)C(=O)C1CCC(CNS(=O)(=O)c2cccc3nsnc23)CC1 (centres undefined)	0	0	23µM	0	9.2µM	0
COc1ccc([N+](=O)[O-])cc1NC(=O)C(C)N(C)Cc1cccc(OC)c1OC (centres undefined)	0	0	21µM	0	16µM	0
COc1ccc(CN2CCN(Cc3c[nH]c4ccccc34)CC2)cc1	-	0	6.5µM	0	13µM	0
CCOc1ccccc1CN(CCc1ccc2c(c1)OCO2)Cc1cccc(OC)c1OC	-	0	18µM	-	16µM	0
Cc1ccccc1SCC(=O)Nc1ccc(N2CCOCC2)cc1	0	0	?	19µM	?	0
NC(=O)c1ccc(NC(=O)c2cncn2-c2ccccc2)cc1	-	79µM	?	24µM	?	0
COc1ccc(Nc2cc(C)nc3ccc(C)cc23)cc1	-	-	?	0	16.4µM	-
O=[N+]([O-])c1ccc(O)c(/C=N/Nc2nc3ccccc3[nH]2)c1	0	0	4.1µM	0	2.1µM	0
COc1ccc(CCNC(=O)c2ccc(NS(=O)(=O)c3ccc4[nH]c(=O)[nH]c4c3)cc2)cc1	-	0	0	0	0	?
CN(C)CCNc1ccc(CO)c2sc3ccc(O)cc3c(=O)c12	-	0	0.026µM	0	0.15µM	-
C#C[C@]1(O)CCC2C3CCC4=Cc5oncc5C[C@@]4(C)C3CC[C@@]21C (some centres undefined)	0	0	?	-	?	0
COc1ccc(NC(=O)C(=O)NCC2CCCN2S(=O)(=O)c2ccc(C)cc2)cc1 (centres undefined)	0	0	0.0058µM	0	0.018µM	0
COC(=O)C1=C(C)N(Cc2ccccc2)[C@]23O[C@](C(=O)OC)(C(=O)N2C1c1ccccc1)C(C(=O)OC)=C3C(=O)OC (some centres undefined)	0[21 µM]	-	-	-	-	-

Assay outcomes from PubChem BioAssay.
